ChEMBL document CHEMBL3988442, “University of Dundee, Small-Polar-MMV Screening Library” (2021)

Tests used:
[1] = molecular target: T1, Aspartate--tRNA(Asp/Asn) ligase (Mycobacterium tuberculosis (strain ATCC 25618 / H37Rv)) (UniProt P9WFW3); assay: Assay for Asp RNA synthetase-1 from Mycobacterium tuberculosis; assay type: functional; design: scale not given: direction of the effect not stated beside the values; details: 30 µM; also: in the data most compounds retested in dose-response had high values
T1 sequence (whole entry): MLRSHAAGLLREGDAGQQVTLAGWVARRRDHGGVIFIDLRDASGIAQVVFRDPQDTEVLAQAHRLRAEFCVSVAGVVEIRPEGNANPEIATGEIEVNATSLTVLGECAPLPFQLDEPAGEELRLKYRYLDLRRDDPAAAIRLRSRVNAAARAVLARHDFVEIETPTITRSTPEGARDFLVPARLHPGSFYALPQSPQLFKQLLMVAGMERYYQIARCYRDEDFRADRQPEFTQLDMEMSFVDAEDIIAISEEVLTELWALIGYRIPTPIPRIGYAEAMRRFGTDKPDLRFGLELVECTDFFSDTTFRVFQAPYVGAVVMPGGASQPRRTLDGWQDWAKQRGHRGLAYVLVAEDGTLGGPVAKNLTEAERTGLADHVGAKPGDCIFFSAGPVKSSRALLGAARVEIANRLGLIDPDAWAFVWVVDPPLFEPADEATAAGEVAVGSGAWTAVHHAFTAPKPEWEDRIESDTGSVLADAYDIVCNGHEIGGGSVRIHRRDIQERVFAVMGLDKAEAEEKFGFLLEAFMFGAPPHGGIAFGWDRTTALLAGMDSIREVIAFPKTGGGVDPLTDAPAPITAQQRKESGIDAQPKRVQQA

[2] = molecular target: Shiga toxin 2 (Escherichia coli O157:H7) (UniProt P09385+P09386); assay: E. coli 0.157:H7 Shiga Toxin SOP - stx2 screening assay; assay type: functional; design: scale not given: direction of the effect not stated beside the values; details: 30 µM

Structure (SMILES) | Percent Effect [1] | Percent Effect [2]
COCC(=O)N1CCN(Cc2coc(-c3cccc(F)c3)n2)CC1 | -1.18% | 16.9%
CCOCC(O)CN1CCN(C(=O)c2ccccc2Cl)CC1 (configuration not stated) | -4.21% | 24.8%
Cc1cccc(CN2CCc3c(nc(N4CCCCC4C)[nH]c3=O)C2)n1 (configuration not stated) | -1.15% | 21.7%
O=C1COC2(CCN(C(=O)c3ccco3)CC2)CN1Cc1ccccn1 | -2.5% | -3.41%
CC(=O)N(Cc1noc(C)n1)C1CCN(Cc2cc(C)on2)C1 (configuration not stated) | 4.07% | 11%
N#Cc1cccnc1N1CCC2(CCCN(C3CCOCC3)C2=O)C1 (configuration not stated) | -3.99% | -16.3%
COc1ccc(CN2CCC3(CC2)CCN(CC2CC2)C3=O)cc1 | -4.6% | -2.04%
Cc1nc2ccnn2c(C)c1CCC(=O)N1CCC(C(N)=O)CC1 | 0% | 13.3%
CCC(CNC(=O)c1cc(OC)ccc1Br)N1CCc2ccccc2C1 (configuration not stated) | 4.47% | 9.68%
CCn1cnnc1CNC(=O)c1cc(Cl)ccc1O | 3.77% | -19.6%
CC(C)CCNC(=O)c1sccc1N(C)S(=O)(=O)c1ccccc1 | 5.12% | -20%
c1nc2c(c(-c3ccsc3)n1)CCN(Cc1ccoc1)CC2 | 8.04% | -46%
COc1ccc(-c2noc(CN3CCOCC3C)n2)cc1OC (configuration not stated) | 4.1% | 26.5%
CC(=O)NCC(=O)N1CCOC2(CCCN(c3cccnc3)C2)C1 (configuration not stated) | 1.34% | -31.3%
O=C(c1cccn1Cc1cccs1)N1CCN(C(=O)C2CC2)CC1 | 4.89% | -4.84%
CN1CCc2nc(C3CCN(C(=O)CCC4CCCC4)CC3)ncc2C1 | 2.63% | -43.2%
Oc1cc(CCC2CCCCN2)cc(-c2ccncc2)c1 (configuration not stated) | 2.44% | -42.2%
Cc1ccc(N(C)C2CCN(C(=O)c3ccsc3)CC2)nn1 | 0.243% | 1.6%
CC(Cn1cccn1)NC(=O)NCc1ccc(S(N)(=O)=O)cc1 (configuration not stated) | 6.49% | 14.9%
CC(C)c1nnc2n1CCN(C(=O)c1cccc(C(F)(F)F)c1)C2 | 0.896% | -0.987%
CCn1nc(CNC(=O)C2CC(=O)N(C3CCCC3)C2)c2ccccc21 (configuration not stated) | 2.02% | -13.1%
CS(=O)(=O)N1CCC(C(=O)NC(Cc2ccsc2)c2ccccn2)CC1 (configuration not stated) | -1.32% | 14.7%
c1cnc(-c2cnc(N3CCSCC3)nc2C2CCCO2)cn1 (configuration not stated) | 6.48% | 13.6%
Cc1ccccc1CNc1nc(O)cc(C2CC(=O)N(C)C2)n1 (configuration not stated) | -2.9% | 0.153%
Cc1nnc(NC(=O)NC2CCOc3ccccc32)s1 (configuration not stated) | 1.16% | -1.42%
O=C1NCCN1C1CCN(Cc2ccccn2)CC1 | -1.42% | -6.38%

Structure (SMILES) | Percent Effect [1] | Percent Effect [2]
CN(Cc1ccco1)C(=O)CN1CCCC(Cn2cncn2)C1 (configuration not stated) | -1.04% | -14.6%
O=C(CCc1nccs1)N1CCC(N2CCNC2=O)CC1 | 4.28% | -16.6%
FC(F)(F)Cc1noc(CN2CCCC2c2noc(C3CC3)n2)n1 (configuration not stated) | 8.91% | 16.4%
Cn1ccc(C(=O)N2CCN(c3ncccn3)CC2)cc1=O | 1.62% | 22.4%
CSc1ncccc1C(=O)N1CCC(c2nc3c(C)cccc3[nH]2)CC1 | 3.63% | -17.2%
O=C(NS(=O)(=O)c1ccccc1Cl)c1cccc2c1OCCO2 | -6.15% | -2.92%
Cc1cc(CN2CC[C@H]3C[C@H](C(=O)N4CCC(C)CC4)O[C@H]3C2)no1 | 1.91% | 0.444%
Cc1ccc(C(=O)O)cc1S(=O)(=O)Nc1nn(-c2ccccc2)cc1C | 5.61% | 3.87%
CS(=O)(=O)Cc1ccc(CNC(=O)c2cccnc2O)cc1 | -6.68% | -14.2%
COc1ccc(OCCc2sc(C3(O)CCCNCC3)nc2C)cc1 (configuration not stated) | -5.55% | -52%
COCc1ccc(CN2CCC(O)(Cn3ccc4ncccc43)CC2)o1 | 0.485% | -34.6%
CCOc1ccc(NC(=O)c2cnc(N3CCCC3)nc2C)cc1 | -4.56% | -10.5%
Cc1cc(NC(=O)CN2CCOC(Cn3cccn3)C2)n(C)n1 (configuration not stated) | -3.92% | -12.8%
Cc1ccc2c(n1)N(CCN(C)C)CCN(C(=O)c1ccc[nH]1)C2 | 8.78% | -14.6%
CN(C)[C@@H]1CN(Cc2ccoc2)C[C@@H]2CCCO[C@@H]21 | -2.7% | 2.87%
Cc1nc(C)n(C2CCCN(C(=O)c3csc(C(C)C)n3)C2)n1 (configuration not stated) | 7.62% | 4.53%
O=C(c1cccc(Cn2ccnc2)c1)N1CCCC(n2ccnc2)C1 (configuration not stated) | -0.874% | -7.22%
O=C([C@H]1COC[C@H]2CN(Cc3ccco3)C[C@H]21)N1CCCO1 | 6.23% | -30.2%
Cn1nc2c(cc1=O)CN(CC(=O)Nc1ccc(Cl)cn1)CC2 | 48.3% | -4.57%
COC(=O)C1CCN(C(=O)CN2CCN(c3cccc(C)c3)CC2)CC1 | -0.137% | -48.5%
Cc1ccc(NC2CCN(C(=O)c3cccn3C)CC2)nn1 | -9.26% | -60.3%
Cc1cc(CN2CCc3nn(C(C)C)c(=O)cc3C2)no1 | -1.25% | 6.39%
CC(C)c1nnc2n1CC(CNCc1ccncc1)CC2 (configuration not stated) | -2.34% | -14.7%
Cc1cc(C2CCCN(C(=O)c3c(C)noc3C)C2)n[nH]1 (configuration not stated) | -1.62% | 8.79%
O=C(C1CCOC1)N1C[C@H]2CN(Cc3nccs3)C[C@H]2C1 (some centres not stated) | -1.88% | 1.98%
Cn1cc(-c2csc(N3CCN(C(=O)OC(C)(C)C)CC3)n2)cn1 | 0.501% | -1.73%

Structure (SMILES) | Percent Effect [1] | Percent Effect [2]
Cn1ccnc1CN1CCN(c2ccc(C#N)cc2F)CC1 | -2.39% | -29.4%
Cc1[nH]ncc1C(=O)N1CCCC(c2cc(C(F)(F)F)[nH]n2)C1 (configuration not stated) | 0.845% | 24.8%
Cc1cc2c(=O)n3c(nc2s1)CCN(Cc1cnc(C(C)C)nc1)CC3 | 6.6% | 14.8%
Cc1cccc(CN2C[C@@H]3COC[C@]3(COc3ccc(C#N)cn3)C2)n1 | -4.33% | -13.9%
CN1CCOC(CN(C(=O)Cc2ccccc2F)c2nccs2)C1 (configuration not stated) | -1.89% | -16%
Cc1ccc(CN2Cc3c(C(=O)N(C)C)nn(C)c3C2)s1 | 1.3% | -23.6%
Cc1cnn(CC2CN(CC(=O)N3CCc4ccccc43)CCO2)c1 (configuration not stated) | -4.75% | -15.5%
CCCn1[nH]cc/c1=N\C(=O)CN1CCCC1c1c(C)nn(C)c1C (configuration not stated) | -0.979% | -11%
CCc1cnc(CN2CCCC2c2noc(C3CC3)n2)o1 (configuration not stated) | 2.19% | 19.7%
O=C(CN1CCC(c2ccnn2CCO)CC1)NCC1CC1 | -6.54% | -19.2%
COc1cc(C)nc(N2CCN(C(=O)c3ccc(Cl)o3)CC2)n1 | 0.508% | 20%
CCc1nc(CN2CCCN(C(=O)C(C)n3ccnc3)CC2)cs1 (configuration not stated) | -1.76% | 8.27%
CN(CC(F)(F)F)C(=O)C1CSCN1C(=O)OC(C)(C)C (configuration not stated) | 2.82% | -9.84%
O=c1cc(Cn2ccnc2)nc2n1CCCN(Cc1ccsc1)C2 | -0.029% | -13.8%
Cc1cnn(CCC(=O)N2CCN(c3nc(C)cs3)CC2)c1 | -4.11% | -15.5%
COc1ccc(OCCCNC(=O)NCc2csc(C)n2)cc1 | -1.75% | -17%
CN1CCOC(CNCc2coc(-c3ccccc3)n2)C1 (configuration not stated) | -1.77% | -3.88%
Cc1cccc(N2CCN(C(=O)CN3CCN(CCO)CC3)CC2)c1 | 1.98% | 0.874%
N#CCCN(C(=O)CN1CCCC1C1CCCCC1)c1ccccc1 (configuration not stated) | 8.01% | -20.8%
CCc1nc(CN2CCOC(Cn3nc(C)nc3C)C2)no1 (configuration not stated) | 3.17% | 28.4%
CN(C)C(=O)N1CCN(Cc2cnn(C)c2)CC2(CNC(=O)C2)C1 (configuration not stated) | 2.15% | -5.82%
Cn1cnc2c1C(COCC1CCOCC1)CN(C(=O)c1ccoc1)C2 (configuration not stated) | 2.22% | -11.7%
COc1ccc(C2=CCN(C(=O)CN(C)CC(N)=O)CC2)cc1 | -2.46% | -18.1%
CN(Cc1nnc(C2CC2)n1C)C1CCN(Cc2ccon2)C1 (configuration not stated) | 12.3% | 14.2%
CCc1ccc(NS(=O)(=O)CC2=NC(=O)n3cccc3C2=O)cc1 | 0.755% | -77.4%
CC(=O)Nc1ccc(CNC2CC(=O)N(Cc3cccc(F)c3)C2)cc1 (configuration not stated) | -2.06% | -10.3%

Structure (SMILES) | Percent Effect [1] | Percent Effect [2]
Cn1c(NCC(O)c2ccc(F)cc2F)c(C#N)c(=O)n(C)c1=O (configuration not stated) | -5.91% | -8.41%
Cc1cnn(CC2CN(Cc3nccn3C)CCO2)c1 (configuration not stated) | -3.32% | 17.1%
CCn1c(C(=O)N2CCN(C(=O)NC(C)C)CC2)cc2ccccc21 | 2.76% | 18.3%
Cc1ccc(C(=O)NC(C)CN2CCCC2=O)c(=O)[nH]1 (configuration not stated) | -2.42% | -3.66%
CC(C)COCC1CN(Cc2ccc3c(c2)OCO3)Cc2ncn(C)c21 (configuration not stated) | 2.63% | -19.1%
c1cncc(N2CCOCC3(CCCN(c4nncs4)C3)C2)c1 (configuration not stated) | 2.36% | -5.55%
CN(Cc1ccncc1)CC(c1cccs1)N1CCOCC1 (configuration not stated) | -5.01% | -26%
Cc1[nH]ncc1CCCNC(=O)Nc1ccc(C#N)cc1 | 0.993% | -61.3%
CN(C(=O)NCc1ccncc1)C1CCN(c2ccccc2)C1=O (configuration not stated) | -3.08% | -7.78%
Cc1noc(C)c1CN1CCN(Cc2ccncc2)c2ncccc2C1 | -2.02% | 8.32%
Cc1cc(C)n(C2CCCN(C(=O)c3ccc(F)cc3F)C2)n1 (configuration not stated) | 7.84% | -0.315%
OC(COCc1cccs1)CN1CCC(c2ccn[nH]2)CC1 (configuration not stated) | 1.71% | -8.34%
Cc1cc(C)n(CC2CN(CCOc3cccc(F)c3)CCO2)n1 (configuration not stated) | 3.93% | 36.7%
CCCC(C)CN1CCC(n2cc(CCCO)nn2)CC1 (configuration not stated) | 1.56% | -23.7%
Cc1n[nH]c(C2CN(C(=O)c3cc(C4CC4)[nH]n3)CCO2)n1 (configuration not stated) | 1.87% | 23.4%
O=C1CC(c2cccs2)c2snc(C(=O)O)c2N1 (configuration not stated) | -3.23% | -4.3%
CCC1=N[C@@]2(CC[C@@H]3CN(C(=O)Nc4ccc(F)cc4)C[C@@H]32)C(=O)N1 | 0.408% | 5.29%
CCCNC(=O)COc1ccc(C)cn1 | -4.7% | -36.7%
COCCc1noc(CN2CCc3nn(C(C)C)c(=O)cc3C2)n1 | -0.0281% | 19.6%
O=C(c1ccn[nH]1)N1CCCC(n2cncn2)C1 (configuration not stated) | -5.6% | -25%
O=C(CN1CC(n2cccn2)C1)NCCc1c[nH]c2ccccc12 | -0.903% | -2.74%
O=C(NC[C@]12COC[C@H]1CN(Cc1nccs1)C2)c1ccccc1 | -2.56% | -14.5%
O=C(C1CCOCC1)N1CCc2ncnc(-c3ccc(F)cc3)c2CC1 | -1.43% | -14%
